TDP1 inh: inhibitors of human tyrosyl-DNA phosphodiesterase TDP1. Q9NUW8. recombinant TDP1, AlphaScreen DNA substrate cleavage. Potency, µM (titrated, usually from 130 µM), without a hit: at the top dose activity change, negative = inhibition, hits mostly inhibitors. 350,000 compounds, 0.28% hits. AID 485290; further: potency means the concentration at half of the fitted maximal effect; on the % scale 0 is the no-effect control and ±100 the full control effect; nearly all actives have a fitted effect of over 40% in size
Target sequence (Q9NUW8 whole entry, looked up): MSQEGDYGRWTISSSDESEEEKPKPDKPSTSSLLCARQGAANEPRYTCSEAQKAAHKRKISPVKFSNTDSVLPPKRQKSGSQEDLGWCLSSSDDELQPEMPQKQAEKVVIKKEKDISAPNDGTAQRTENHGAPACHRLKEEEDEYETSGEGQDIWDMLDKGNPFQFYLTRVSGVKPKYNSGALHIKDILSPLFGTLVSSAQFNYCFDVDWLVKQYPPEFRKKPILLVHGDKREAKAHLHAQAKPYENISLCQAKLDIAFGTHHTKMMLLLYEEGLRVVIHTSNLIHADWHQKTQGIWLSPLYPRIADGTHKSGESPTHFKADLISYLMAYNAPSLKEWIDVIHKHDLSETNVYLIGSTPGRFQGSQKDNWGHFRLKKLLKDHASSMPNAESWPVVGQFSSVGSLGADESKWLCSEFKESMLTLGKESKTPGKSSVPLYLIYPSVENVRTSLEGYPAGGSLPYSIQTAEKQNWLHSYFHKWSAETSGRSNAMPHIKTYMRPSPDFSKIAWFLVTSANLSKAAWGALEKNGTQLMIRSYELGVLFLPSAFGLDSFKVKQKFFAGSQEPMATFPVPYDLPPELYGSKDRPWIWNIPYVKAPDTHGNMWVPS
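Compounds were preincubated with Tdp1 (1 nM final) for 15 min at room temperature before substrate (15 nM final) started a 5 min reaction; beads (10 ug/ml final) were then added for 10 min before AlphaScreen detection.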
HepG2 tox: counter-screen for TGF-b inhibitors: cytotoxicity in HepG2 cells; HepG2 CAGA-GFP viability, ATP luminescence, 18 h; Potency, µM (top dose mostly 46.1 µM), without a hit: at the highest dose activity change, negative = cytotoxicity, usual class: cytotoxic; 410,000 compounds, 0.76% hits; AID 588856; further: potency means the concentration at half of the fitted maximal effect
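CellTiter-Glo luminescence gave cytotoxicity after 18 hours at 37 degrees C. The cells were HepG2 CAGA-GFP in 1% FBS DMEM, stimulated with 500 pg/mL TGF-beta after compound addition. %Activity was normalised to no-cell wells (complete cell-killing) and DMSO (no toxicity), and curves were fitted and classified.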
IL-1B inflam inh: inflammasome signaling inhibition, IL-1 beta readout; activity change, % at 57.5 µM; THP-1 LPS/ATP IL-1B secretion, AlphaLISA, 16 h; stronger effect = lower value; 360,000 compounds, 4.7% hits; in the data active means activity change below about -50%; inconclusive means mostly about -30% to -49%; further: on the % scale 0 is the no-effect control and ±100 the full control effect
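Secreted IL-1B measured by AlphaLISA bead assay after 16 h compound exposure of THP-1 cells; compounds (final up to 57.5 uM) added 1 h before LPS (250 ng/mL) and ATP (1.25 mM) stimulation; lower signal means less secretion.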
TGFb inhibitor: TGF-b pathway inhibition; HepG2 CAGA-GFP TGF-b/SMAD3 reporter, GFP fluorescence, 18 h; TGF-beta stimulated, 500 pg/mL final; Potency, µM (top dose mostly 46.1 µM), for inactives: at the top dose activity, negative = inhibition, usual class: inhibitors; 410,000 compounds, 1.2% hits; AID 588855; further: potency means the concentration at half of the fitted maximal effect; on the % scale 0 is the no-effect control and ±100 the full control effect; nearly all actives have a fitted effect of over 65% in size
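GFP signal (ex488/em500-530) from TGF-beta-stimulated HEPG2 CAGA-GFP cells, 500 pg/mL final, 18 h at 37 degrees C in DMEM plus 1% FBS, normalized to unstimulated and DMSO-stimulated controls.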
DT40 TDP1 CPT: growth inhibition of DT40 Tdp1-/-;hTDP1 cells with camptothecin (screen for TDP1 inhibitors) | Potency, µM (series often up to 46.2 µM), for the others: at the top dose activity change, negative = growth inhibition, actives largely listed as inhibitors | chicken DT40 Tdp1-/-;hTDP1 cells + 20 nM CPT, ATP luminescence, 48 h | 420,000 compounds, 12% hits; further: potency means the concentration at half of the fitted maximal effect; on the % scale 0 is the no-effect control and ±100 the full control effect; nearly all actives have a fitted effect of over 55% in size
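Cell growth measured by CellTiter-Glo luminescence after a minimum 48 h, 37 C compound exposure with 20 nM CPT in Tdp1-knockout DT40 cells stably expressing hTDP1, seeded 400/well; qHTS titration format.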
DT40 TDP1 no CPT: qHTS for Inhibitors of human tyrosyl-DNA phosphodiesterase 1 (TDP1): qHTS in cells in absence of CPT | AID 686978, 2013 | Potency, µM (top dose mostly 46.2 µM), for inactives: at the highest dose activity change, negative = growth inhibition, actives largely listed as inhibitors | DT40 Tdp1-/- hTDP1 cells, no CPT, ATP luminescence, 48 h | 420,000 compounds, 15% hits; further: potency means the concentration at half of the fitted maximal effect; on the % scale 0 is the no-effect control and ±100 the full control effect; nearly all actives have a fitted effect of over 55% in size
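Growth of hTDP1-complemented DT40 Tdp1-knockout cells is measured by ATP luminescence after at least 48 hr compound exposure at 37 °C, with DMSO substituting for the 20 nM CPT used in the parallel screen.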
Starred values were filed as active, the others as inactive; ? = inconclusive; . = not tested or not shown; [ ] = remark or other dose. An excerpt weighted towards active compounds, which were near 18% of everything screened. Unless noted, the call rests on the fitted dose curve; in most records, active means well fitted curve in the direction sought with a large enough effect; inconclusive means small, poorly fitted or top-dose-only effect, or another doubt; inactive means no such curve, though single readings can be large; an effect the other way counts as inactive or inconclusive.

SMILES	TDP1 inh	HepG2 tox	IL-1B inflam inh	TGFb inhibitor	DT40 TDP1 CPT	DT40 TDP1 no CPT
CN(C(=O)CNC(=O)c1ccc(Br)o1)C1CCCCC1	3%	1%	-3	7%	16%	-4%
CCc1ccc(C2=NN(CCC(=O)NC(C)CCc3ccccc3)C(=O)CC2)cc1 (stereo not drawn)	3%	-12%	-52*	?	?	?
Cc1ccc(C(=O)N/C(=C\c2cn(S(=O)(=O)N(C)C)c3ccccc23)C(=O)NCCN2CCOCC2)cc1	.	1%	37	4%	?	5%
CC1(C)Cc2c(sc(NC(=O)COc3ccc(Cl)cc3Cl)c2C(N)=O)C(C)(C)N1	1%	-8%	-16	7%	?	?
COC(=O)[C@@]1(Cc2ccc(F)cc2)[C@H]2c3cc(C(=O)N(C)C)n(Cc4cc(C)n(C)n4)c3C[C@H]2CN1C(=O)c1ccccc1	15%	.	-12	.	?	?
C/C(=N\NC(=S)NCc1ccccc1)c1ccc(C(C)(C)C)cc1	10%	-19%	-27	?	18µM*	23µM*
CC(C)(C)OC(=O)C[C@@H]1C/C=C\C[C@@H](CC(=O)N(CCO)Cc2ccccc2)C(=O)N2CCC[C@H]2COC1=O	1%	1%	1	-12%	?	?
O=C(O)CCCCCN1C(=O)CSC1=S	-10%	-1%	-19	-8%	-28%	?
O=[N+]([O-])c1ccc2ncnc(N3CCN(Cc4ccc5c(c4)OCO5)CC3)c2c1	9%	-17%	27	-4%	13µM*	9.2µM*
NCCC[C@@H](CC(=O)N[C@@H]1CCCC[C@H]1C(=O)N[C@H](CC(=O)N[C@@H](CCC(=O)O)CC(=O)O)Cc1ccccc1)NC(=O)C[C@H](Cc1ccccc1)NC(=O)[C@@H]1CCCC[C@H]1N	6%	.	.	.	.	.
CCCN(CCC)S(=O)(=O)c1ccc(C(=O)Nc2nc3c(s2)CCc2ccccc2-3)cc1	3%	8%	38	1%	16µM*	15µM*
CCOC(=O)Nc1nc(C)c(C(=O)c2ccc(Cl)cc2)s1	-2%	-24%	6	3%	?	?
Cn1c(/C=C/c2ccc(Cl)cc2)c([N+](=O)[O-])c(=O)n(C)c1=O	.	-55%	-100*	?	?	21µM*
CC(=O)C1=C(O)CC(c2ccccc2)CC1=NCCc1ccccc1 (stereo not drawn)	5%	6%	?	-1%	?	?
COc1cc(F)ccc1-c1csc(C(NC(C)=O)c2ccccc2)n1 (stereo not drawn)	.	-48%	-3	7%	-27%	-20%
Cc1ccc2nc(C(C)(C)C)c(Cc3cccc(Cl)c3)n2c1	.	-32%	11	-82%	16µM*	18µM*
Cn1cc(CN2CCC(n3nccc3NC(=O)CCOc3ccccc3)CC2)cn1	-2%	-1%	-4	-10%	0%	2%
CCc1ccc(S(=O)(=O)c2cn(C)c3cc(N4CCN(CC)CC4)c(F)cc3c2=O)cc1	5%	1%	.	-30%	?	?
CCN(CC)CCNC(=O)CSc1c2c(nc3cc(Cl)ccc13)CCCC2	3%	-79%	-104*	18µM*	?	?
Cc1cccc(OCC(=O)Nc2ccncc2)c1C	0%	-3%	-6	-17%	12µM*	8.2µM*
C[C@@H]1CC=C[C@@H]2[C@H]1C(=O)N(Cc1ccccc1)[C@H]2c1ccccc1Br	-5%[56.1 µM]	-100%	-16	?	18µM*	16µM*
COCCNc1nc(Nc2ccc(C#N)cc2)c2sccc2n1	.	-20%	73	36%	21µM*	16µM*
O=C(Cc1ccccc1)NCC(=O)OCC(=O)c1cccc2ccccc12	1%	-17%	.	4%	?	-25%
COc1ccc2cc(CCNC(=O)c3cccc([N+](=O)[O-])c3)c(=O)[nH]c2c1	6%	-7%	0	4%	23µM*	?
Cc1ccc(S(=O)(=O)N2CCN(c3nc(-n4ccnn4)nc4ccccc34)CC2)cc1	.	.	.	.	13µM*	16µM*
SMILES	TDP1 inh	HepG2 tox	IL-1B inflam inh	TGFb inhibitor	DT40 TDP1 CPT	DT40 TDP1 no CPT
Cc1ccc(C23CC4CC(CC(C(N)=O)(C4)C2)C3)cc1	3%	4%	10	-23%	15%	-3%
S=C(NCCCc1cnc[nH]1)NCCCN(Cc1ccccc1)c1ccc(Br)cn1	.	-57%	.	?	.	.
Cn1nc(C(F)(F)F)c(-c2ccc(F)cc2)c1NC(=O)Nc1ccc(F)cc1	4%	-14%	.	?	16µM*	15µM*
COc1ccccc1-c1cc(C(=O)Nc2cccnc2)no1	.	-21%	43	-18%	0.46µM*	0.46µM*
COc1ccc(NC(=O)CC2SC(N3CCCC3)=NC2=O)cc1Cl (stereo not drawn)	0%	-6%	35	4%	-21%	?
Cc1nn(CC(=O)NCc2cccs2)c(=O)c2nn(-c3ccccc3)c(C)c12	2%	-6%	-4	5%	11%	11%
CCN(CC)c1ccc(C2C(C(=O)OC(C)C)C(=O)CC(C)(O)C2C(=O)OC(C)C)cc1 (stereo not drawn)	-7%	-34%	-10	40%	15µM*	13µM*
CC(=O)c1ccc(NC(=O)Cn2nc(N3CCN(c4ccccc4)CC3)ccc2=O)cc1	3%	1%	.	-4%	10%	3%
CCCCNC(=O)C1c2ccccc2OCC(=O)N1CCCN1CCOCC1 (stereo not drawn)	.	.	-1	.	-9%	11%
CSCCC(NC(=O)c1ccco1)C(=O)N1CCCC(C(F)(F)F)C1 (stereo not drawn)	3%	-16%	3	-5%	-7%	?
O=S(=O)(Nc1ccc(-c2ccc3nncn3n2)cc1)c1cc(F)ccc1F	-4%	-12%	39	6%	?	?
COc1ccccc1N(C)S(=O)(=O)c1ccc(C)c(C(=O)NC(C)c2ccccn2)c1 (stereo not drawn)	-2%	-10%	13	-2%	?	?
CCN(CC)S(=O)(=O)c1ccc(-c2csc(=Nc3cccc(C(F)(F)F)c3)n2Cc2ccc3c(c2)OCO3)cc1	-2%	3%	.	2%	?	9.2µM*
Oc1c(C(Nc2ccccn2)c2cccnc2)cc(Cl)c2cccnc12 (stereo not drawn)	11%	-16%	44	0%	4.6µM*	5.2µM*
CO/N=C(/C)CCC(=O)OC[C@@H]1O[C@H](c2ccccc2)C=C[C@@H]1Oc1ccc(OC)cc1	1%[21 µM]	.	.	.	.	.
CC(O)C1CCC2C3CC[C@H]4CC(O)CCC4(C)C3CC3(OCCO3)C12C (stereo partly drawn)	4%	-25%	6	-29%	-29%	21µM*
CCOC(=O)N1CCN(S(=O)(=O)c2ccc(C(=O)N(CCCN(C)C)c3nc4ccc(OC)cc4s3)cc2)CC1	6%	-22%	?	-15%	?	?
CCCCN(CCCNC(=O)c1cc(Nc2ccc(OC)cc2)nc2ccccc12)Cc1ccccc1	-2%	4%	.	-4%	21µM*	16µM*
CC(=O)Nc1ccc(S(=O)(=O)Nc2nc3ccc(C)cc3s2)cc1	7%	-4%	25	8%	2%	-5%
COC(=O)c1ccc(NC(=O)c2nn(C)c3c2CS(=O)(=O)c2ccccc2-3)cc1	5%	-29%	.	-2%	-14%	-1%
COc1ccc(/C=C2\Cc3ccccc3C2=O)cc1OC	6%	1%	-1	-9%	-19%	?

Source: PubChem
